Data on eight molecules can be found in PubChem BioAssay (NCI).

The panel holds about 83,000 compounds, 20% with a hit somewhere; the sample as a whole holds those more often.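 Plates (96-well) were seeded with cells, treated with compound at one concentration, and incubated for 48 hours before percent growth was determined.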 Unmarked numbers belong to inactive results. Calls of active or inactive are those of the source. How the source made its calls: active means growth percent below 10; inactive means the rest.

Common to all, as to experiment: NCI-60 one-dose screen, 48 h (100 = growth as untreated, 0 = no growth, -100 = all killed)
Conditions in all cases: 10 µM unless noted

The subject of experiment [1] is DU-145 prostate.
Experiment [2] has as its system K-562 leukemia.
Experiment [3] deals with MALME-3M melanoma.
Experiment [4] has as its system MDA-MB-231 breast.
For experiment [5], the system named is SF-268 CNS.
The subject of experiment [6] is SF-295 CNS.
Experiment [7] deals with SF-539 CNS.
Experiment [8] concerns UACC-257 melanoma.
Experiment [9] deals with HCT-15 colon.
The subject of experiment [10] is HT29 colon.
Experiment [11] has as its system SNB-75 CNS.
Experiment [12] has as its system SNB-19 CNS.
In experiment [13] the test system is U251 CNS.
In experiment [14] the test system is PC-3 prostate.
Experiment [15] has as its system SK-MEL-5 melanoma.
Experiment [16] concerns UACC-62 melanoma.
In experiment [17] the test system is LOX IMVI melanoma.
Experiment [18] deals with SK-MEL-28 melanoma.

For the molecule `O[C@H]1CO[C@H]2[C@@H]1OC[C@@H]2Oc1ccc(Nc2nc(Nc3ccc(F)c(Cl)c3)ncc2F)cc1Cl`, the growth in experiment [1] is 117%; in [2], 115%; in [3] it was 100%; in experiment [4], 95.4%; in [5] it was 103%; in experiment [6], 92.1%. Also, the growth in experiment [7] is 95%; in experiment [8], 106%; in experiment [9], 90.8%; in experiment [10], 111%; in experiment [11], 74.7%; in experiment [12] it was 103%. Moreover, the growth in experiment [13] is 108%; in experiment [14], 102%; in [15] it was -90.5% (active); in experiment [16], 89.4%; in experiment [17], 103%; in experiment [18], 99.7%.

As to `COc1ccc(/C(C)=C(\c2ccc(Cl)cc2)c2ccc(OCCN3CCCCC3)cc2)cc1F`, the growth in experiment [1] is 63.3%; in experiment [2], 1.56% (active); in experiment [3], -27.2% (active); in experiment [4], 49.5%; in experiment [5] it was 63.5%; in experiment [6], -19.7% (active). Further, the growth in experiment [7] was 4.69% (active); in [8], 24.6%; in experiment [9], 0.563% (active); in [10] it was 4.57% (active); in experiment [11] it was 65%; in experiment [12], 58.3%. Also, the growth was 34.1% in experiment [13]; 28% in experiment [14]; 57.1% in experiment [15]; -73.1% (active) in [17]; -21.3% (active) in experiment [18].

In the case of `Cc1nc(Nc2ccc(S(=O)(=O)Nc3cc(C)on3)cc2)c2ccccc2n1`, the growth in [1] is 112%; in experiment [2], 99.9%; in [3], 93.2%; in experiment [4], 108%; in experiment [5], 99.5%; in [6], 95.4%. Besides, the growth was 97.6% in experiment [7]; 103% in experiment [8]; 99.1% in experiment [9]; 98.6% in experiment [10]; 83.2% in [11]; 110% in experiment [12]. The growth was 101% in [13]; 96.9% in [14]; 99.7% in [15]; 98.2% in experiment [16]; 102% in experiment [17]; 110% in experiment [18].

Take `COc1ccc(/C=C2\COc3ccc(O)cc3C2=O)cc1OC`: the growth in experiment [1] is 65.7%; in experiment [2] it was 8.84% (active); in [3] it was 92.6%; in experiment [4], 87.5%; in experiment [5], 93.1%; in [6] it was 103%. The growth was 83.2% in experiment [7]; 80.2% in experiment [8]; 71.3% in experiment [9]; 19.9% in [10]; 91.3% in experiment [11]; 59.5% in [12]. The growth in [13] was 40.8%; in experiment [14] it was 64.3%; in experiment [16], 77.1%; in experiment [17], 11.6%; in [18], 97.3%.

For the molecule `CCCCOc1nc2ccc(Cl)cc2cc1/C=C/C(=O)/C=C1/CC(c2cc3cc(Cl)ccc3nc2OCCCC)Nc2ccccc2N1` (centres undefined), the growth in [1] was 103%; in experiment [2], 91.7%; in experiment [3] it was 79.4%; in [4], 81%; in experiment [5] it was 97.9%; in [6], 96.2%. Also, the growth is 91.9% in experiment [7]; 100% in [8]; 94.1% in experiment [9]; 101% in experiment [10]; 86.2% in experiment [11]; 99.1% in [12]. For the same molecule, the growth was 96.4% in experiment [13]; 91.6% in experiment [14]; 89.1% in [16]; 94.4% in [17]; 105% in experiment [18].

For the molecule `CCCCC1COc2cccc3c(SCC(=O)N(C)c4cccc(Cl)c4)cc[n+]1c23` (centres undefined), the growth in [1] was 120%; in experiment [2], 97.8%; in [3] it was 104%; in experiment [4], 101%; in experiment [5] it was 118%; in experiment [6] it was 99.3%. For the same molecule, the growth in [7] was 97.5%; in [8], 113%; in experiment [9], 101%; in experiment [10], 100%; in experiment [11] it was 137%; in [12], 98.7%. Moreover, the growth is 112% in experiment [13]; 106% in [14]; 101% in experiment [16]; 102% in experiment [17]; 106% in [18].

As to `CCCCS(=O)(=O)Oc1ccc(-c2nc(C)c(C(=O)OCC)s2)cc1C=O`, the growth was 61.4% in experiment [1]; 13.7% in [2]; 75.1% in experiment [3]; 76.7% in experiment [4]; 79.3% in experiment [5]; 67.5% in experiment [6]. For the same molecule, the growth was 58% in experiment [7]; 96.2% in experiment [8]; 50.6% in experiment [9]; 18.5% in [10]; 89% in [11]; 53.8% in [12]. Further, the growth was 49.6% in [13]; 53.9% in experiment [14]; 64.6% in experiment [16]; 28.3% in experiment [17]; 90% in experiment [18].

Consider `O=C(O)C1C[C@](O)(c2ccc(F)cc2)[C@@H](c2ccc(F)cc2)O1` (some centres undefined), for which the growth in [1] was 139%; in experiment [2] it was 89.3%; in experiment [3], 113%; in [4], 115%; in experiment [5], 117%; in experiment [6] it was 94.2%. Further, the growth is 125% in experiment [7]; 111% in [8]; 131% in [9]; 120% in [10]; 114% in experiment [11]; 97.5% in experiment [12]. Also, the growth in [13] is 110%; in experiment [14], 85.9%; in experiment [15] it was 129%; in experiment [16] it was 108%; in experiment [17], 111%; in experiment [18], 129%.
